LYP inh 2 = LYP (human) phosphatase inhibition; AID 640; Q9Y2R2; 0.21% of 96,000 active; inhibition, % at 2 µM; recombinant LYP catalytic domain, DiFMUP fluorescence;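 active = inhibition at 2 µM at or above a set limit, the screen mean plus 3 SD, cut at about 24% in these data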;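 note: 0% = DMSO with enzyme and 100% = enzyme fully blocked by orthovanadate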
PLK1 kinase inh = PLK1 (human) kinase inhibition; P53350; recombinant PLK1 kinase, TR-FRET peptide phosphorylation; inhibition, % at 10 µM; 0.53% of 97,000 active;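 active = inhibition of 50% or more in the single-concentration screen; inactive = inhibition below 50%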;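 note: 0% = DMSO max control and 100% = H-89 dihydrochloride min control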
Plk1 PBD FP = Plk1 (human) PBD binding inhibition; Plk1 PBD phosphopeptide binding, fluorescence polarization; 0.13% of 97,000 active; inhibition, %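 (tested at about 20 µM)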; P53350; in the data active = inhibition above about 34%, passing the limit was not always enough
Pyk2 oligo antag = blocks oligomerization of human Pyk2 in cells | Q293 cells, Pyk2 FERM NanoBiT luminescence; active compounds read low | z-score (the deposit names both 25 µM and 10 µM) | 0.83% of 99,000 active | AID 1347419;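 active = Z-score of -3 or lower, scaled per plate to the spread of control and sample wells; inactive = z-score above -3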;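 note: negative z-score means lost luminescence so less FERM oligomerization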
Target sequence (Q14289 whole entry, looked up): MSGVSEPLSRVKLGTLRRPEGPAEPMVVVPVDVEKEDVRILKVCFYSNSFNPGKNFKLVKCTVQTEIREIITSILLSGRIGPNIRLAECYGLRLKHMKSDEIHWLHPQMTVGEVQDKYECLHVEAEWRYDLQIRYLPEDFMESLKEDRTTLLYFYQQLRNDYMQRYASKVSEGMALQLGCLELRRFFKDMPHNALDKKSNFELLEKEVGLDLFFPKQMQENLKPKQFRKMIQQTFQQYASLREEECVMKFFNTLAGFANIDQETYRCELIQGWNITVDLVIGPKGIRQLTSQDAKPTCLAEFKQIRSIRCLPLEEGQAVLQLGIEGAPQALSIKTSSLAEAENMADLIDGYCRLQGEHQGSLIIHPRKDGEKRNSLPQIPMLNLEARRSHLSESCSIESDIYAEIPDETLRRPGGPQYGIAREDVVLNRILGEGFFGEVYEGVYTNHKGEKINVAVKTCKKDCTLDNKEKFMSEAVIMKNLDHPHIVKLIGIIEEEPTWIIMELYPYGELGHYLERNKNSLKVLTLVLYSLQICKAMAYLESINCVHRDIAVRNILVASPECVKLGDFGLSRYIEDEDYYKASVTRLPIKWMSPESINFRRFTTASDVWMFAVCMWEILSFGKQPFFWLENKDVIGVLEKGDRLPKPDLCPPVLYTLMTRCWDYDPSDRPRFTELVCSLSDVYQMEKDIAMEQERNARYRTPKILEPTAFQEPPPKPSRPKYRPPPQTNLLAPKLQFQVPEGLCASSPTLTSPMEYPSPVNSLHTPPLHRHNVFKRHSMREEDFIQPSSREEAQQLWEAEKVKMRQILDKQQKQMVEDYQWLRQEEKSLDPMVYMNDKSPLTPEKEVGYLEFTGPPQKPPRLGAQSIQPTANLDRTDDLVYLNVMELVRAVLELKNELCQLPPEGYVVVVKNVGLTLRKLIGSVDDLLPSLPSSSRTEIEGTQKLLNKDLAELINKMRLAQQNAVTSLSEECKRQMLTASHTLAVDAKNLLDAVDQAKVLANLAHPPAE
PTPN22 act = increases human PTPN22 phosphatase activity; Q9Y2R2; recombinant LYP, DiFMUP fluorescence; 0 = plate median, 100 = signal doubled; activation, % at 2 µM; 0.11% of 96,000 active;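 active = activation at 2 µM above a set limit, the mean plus 5 SD, cut at about 37% in these data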
* = called active by the depositor; · = no result shown. Most compounds without a hit are left out; they make up all but 1.7% or so of the library.

SMILES | LYP inh 2 | PLK1 kinase inh | Plk1 PBD FP | Pyk2 oligo antag | PTPN22 act
COC(=O)C(NNc1ccccc1)(NC(=O)c1cccc(F)c1)C(F)(F)F (stereo not given) | 12.2 | -8.2 | -0.3 | 1 | -9.7
O=C(NCc1ccccc1)C1COc2ccccc2O1 (stereo not given) | -6.9 | -4.9 | 18.6 | 0.42 | 5.8
COc1ccc(NC(=O)C2CCCCN2CC(=O)OCc2ccccc2)cc1OC (stereo not given) | -9.4 | 5.5 | -14.5 | -0.12 | 8.6
Cc1ccc(S(=O)(=O)c2c(C)cc(C)nc2Cl)cc1 | 7.6 | -4.8 | -11.8 | -1.25 | -4.4
COc1ccc(C2(CNC(=O)CCC(=O)O)CCCC2)cc1 | -4.0 | -3.6 | 5.7 | 0.28 | 2.6
CN1C(=S)SC(N(O)C(=O)Nc2cccc3ccccc23)C1(C)C (stereo not given) | 5.8 | -4.7 | -9.3 | -3.75* | -4.2
Cc1ccsc1C1C2=C(CCCC2=O)Nc2ncnn21 (stereo not given) | 5.0 | 61.2* | -10.4 | -0.65 | -4.5
COc1cc(OC)cc(C(=O)Nc2ccccc2C(=O)N2CCCC2)c1 | 51.5* | -6.6 | 8.6 | 1.1 | -50.8
CCCCNCc1cc(Br)c(OCc2cccs2)c(OC)c1 | 0.2 | -1.9 | 23.5 | 0.93 | 5.4
O=S(=O)(NC1CC1)c1ccc(S(=O)(=O)N2CCN3CCCC3C2)cc1 (stereo not given) | 10.0 | 52.8* | -0.3 | 0.22 | -11.3
Cc1cc(C)cc(N2CC(c3nc4ccccc4n3C)CC2=O)c1 (stereo not given) | · | 57.5* | -1.4 | · | ·
CCOC(=O)c1ccc(Nc2cc(C)nc(N3CCOCC3)n2)cc1 | 3.6 | -12.6 | -26.4 | -3.19* | -5.4
CN1c2ccccc2C(O)=C(C(=S)Nc2ccc(Cl)cc2)S1(=O)=O | 6.6 | -18.3 | 10.9 | -3.19* | -3.6
COc1ccccc1-c1nnc(SCC(=O)Nc2nc(-c3ccccc3)cs2)n1C | 11.7 | -12.7 | -30.1 | -3.21* | -12.6
COC1(c2ccccc2)NC(=S)NN=C1c1ccccc1 (stereo not given) | 1.1 | -1.9 | 6.7 | -0.29 | 0.9
O=C(O)c1oc2ccccc2c1-n1cccc1 | -14.7 | -4.0 | -7.6 | -0.39 | 9.6
CCC(CC)C(=O)Nc1ccc(C(=O)c2ccccc2)cc1 | · | · | · | -0.32 | ·
Cc1ccc(-n2ncc(-c3nnc(SCC(=O)NC4CCCC4)o3)c2N)cc1C | · | · | · | -0.02 | ·
Cc1ccccc1-c1cc(C(=O)Nc2sc(C)c(C)c2C(N)=O)c2ccccc2n1 | -1.0 | -7.3 | 22.2 | -0.92 | -0.6
CCOC(=O)c1cccc(NC(=O)c2cccnc2)c1 | · | · | · | -0.44 | ·
COC(=O)c1ccccc1NC(=O)c1cccc(NC(=O)CSCc2ccccc2)c1C | -3.6 | -7.0 | 26.1 | 0.09 | 9.2
O=C1NC(c2ccccc2)(C(F)(F)F)C(=O)N1Cc1cccnc1 (stereo not given) | -5.5 | -4.8 | -15.3 | -2.03 | 1.2
COC(=O)c1cc(-c2ccccc2)sc1NC(=O)CN1C(=O)c2ccccc2C1=O | 15.0 | -6.7 | -14.8 | -2.09 | -12.6
O=c1[nH]c(=O)n(Cc2ccco2)c2c1C(C(F)(F)F)(C(F)(F)F)N=C(CCc1ccccc1)N2 | 7.1 | 0.5 | -20.1 | -4* | -3.1
O=C(CN1CCN(C(=O)c2c(F)cccc2F)CC1)Nc1ccccc1F | · | · | · | 0.7 | ·
SMILES | LYP inh 2 | PLK1 kinase inh | Plk1 PBD FP | Pyk2 oligo antag | PTPN22 act
C#CCn1c(S(=O)(=O)Cc2ccc(OC)cc2)nc(-c2ccccc2)c1-c1ccccc1 | 4.0 | -13.3 | 7.5 | -3.05* | 0.0
CC(C)OCCCN1C(=O)c2[nH]nc(-c3ccccc3O)c2C1c1cccc(Cl)c1 (stereo not given) | -11.0 | -1.4 | -15.1 | -3.23* | 8.1
Cc1oc(-c2ccc(Cl)cc2)nc1CN1CCC(C(=O)N2CCc3ccccc3C2)CC1 | 2.3 | 6.8 | -16.9 | · | -4.5
O=C(Nc1ccccc1C(=O)O)c1cccc(F)c1 | 7.8 | -4.2 | 12.7 | -0.16 | -6.3
COC(=O)c1ccc(OCC(=O)c2ccccc2OC)cc1 | 6.7 | -1.3 | -1.7 | -0.71 | -6.1
Cc1oc(-c2ccccc2)nc1CS(=O)CC(=O)N1CCc2ccccc2C1 (stereo not given) | · | 65.6* | 33.1 | · | ·
CSc1nsc(SCC(=O)Nc2c(C)n(C)n(-c3ccccc3)c2=O)n1 | 3.8 | -6.0 | 33.1 | -1 | -6.3
O=C(O)CCC(=O)Nc1ccc(-c2nnc(-c3ccco3)o2)cc1 | · | 53.5* | 12.3 | · | ·
COc1ccc(-n2ncc(S(=O)(=O)c3ccccc3)c2-c2ccc(Cl)cc2)cc1 | 2.8 | -10.1 | 3.0 | -3.27* | 3.4
O=C(CCCCCN1C(=O)C2C3C=CC(C3)C2C1=O)Nc1nccs1 (stereo not given) | · | 62.2* | -9.3 | · | ·
COC(=O)CSc1nc(C)cc(Oc2ccccc2)n1 | · | 58.8* | -3.9 | · | ·
CCNC(=O)COc1cc(C)c(Cl)c(C)c1 | 24.6* | -7.9 | 11.3 | 0.85 | -25.0
CCOc1cc(CNc2cccc3ccccc23)cc(Br)c1OCC(=O)NC(C)(C)C | 4.6 | -15.0 | -0.7 | -3.74* | -5.9
CC(=O)c1ccc(N2CCN(C(=O)COc3ccccc3F)CC2)c(F)c1 | 1.8 | -12.5 | 2.0 | 0.88 | -0.8
COC(=O)c1sccc1-n1cccc1C(=O)N1CCOCC1 | 59.8* | -5.7 | -26.4 | -0.05 | -58.6
COc1cccc(C(=O)N2CCN(C3CCC(c4ccccc4)CC3)CC2)c1OC (stereo not given) | -3.3 | -9.6 | 2.3 | -0.42 | 1.0
NC(=S)n1[nH]c(-c2ccc([N+](=O)[O-])cc2)c(N=Nc2ccc(O)cc2)c1=O | 5.2 | 3.8 | -12.4 | -3.61* | -3.6
Cc1cc2c(=O)[nH]cnc2s1 | 3.4 | 0.2 | -35.0 | 1.51 | -1.1
O=C1OC(NC(=O)c2ccccc2)C(n2cc(CO)nn2)=C1Cl (stereo not given) | -1.0 | -11.4 | 2.7 | -0.27 | 0.7
COc1ccc(-c2n[nH]c3c2C(c2ccc(OC)c(OC)c2)N(c2ccccc2)C3=O)cc1 (stereo not given) | 9.2 | -1.8 | 6.5 | -3.03* | -8.9
COC(=O)c1ccc(C)c(NC(=O)CN2C(=O)c3ccccc3S2(=O)=O)c1 | -5.6 | -12.7 | -6.8 | -0.79 | 7.0
CCN=c1scc(C)n1/N=C/c1ccsc1 | 1.2 | -0.7 | 7.8 | 0.1 | -1.6
CN(Cc1ccccc1)C(=O)C1CCCN(Cc2ccc(Cl)cc2)C1 (stereo not given) | -9.2 | -5.6 | -4.4 | 1.32 | 11.5
O=c1nc(-c2ccccc2)c2cc(Cl)ccc2[nH]1 | 2.7 | -16.3 | -8.8 | -0.08 | -2.8
N#Cc1nc(-c2ccc(OCc3ccccc3)cc2)oc1NCCN1CCOCC1 | -1.6 | -3.5 | 12.1 | · | 1.7
Cc1nn(-c2ccccc2)c(Cl)c1/C=N/NC(=O)OC(C)(C)C | · | · | · | -1.74 | ·
CC1=Nc2ncnn2C(c2ccccc2)/C1=N\O (stereo not given) | 7.2 | -11.6 | 17.5 | -0.61 | -8.1

From PubChem
